Measured values published in the supplement of paper PMC6853941.
A number with no mark means an inactive call.

The compounds below were run on MCF10A (assay: perturbation Mahalanobis distance of morphological profile vs DMSO controls (Mahalanobis distance (SD units)); higher = stronger morphological change, active = 7 or more). Details: screen batch: Batch1_Mahalanobis_Distance; 72 h.
Procedure: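 MCF10A cells were seeded onto drugs dispensed acoustically into 384-well plates, using one dose per drug chosen from its human peak plasma concentration, and incubated for 72 h at 37 °C. Cells were stained for DNA, tubulin and mitochondria and imaged; 78 CellProfiler features were extracted, plate-normalised and compared with DMSO wells.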

Row | SMILES | perturbation Mahalanobis distance
1 | CCOC(=O)C1=C[C@@H](OC(CC)CC)[C@H](NC(C)=O)[C@@H](N)C1 [Oseltamivir] (1 µM) | 2.31
2 | O=C(O)P(=O)(O)O [Foscarnet] (887 µM) | 3.95
3 | COc1cc2nc(N3CCN(C(=O)C4CCCO4)CC3)nc(N)c2cc1OC (stereo unspecified) [Terazosin] (1 µM) | 2.35
4 | CN(C)CCCN1c2ccccc2Sc2ccc(C(F)(F)F)cc21 [Triflupromazine] (1.4 µM) | 4.75
5 | CO/N=C(\C(=O)N[C@@H]1C(=O)N2C(C(=O)O)=C(CSc3nnnn3C)CS[C@H]12)c1csc(N)n1 [Cefmenoxime] (183.8 µM) | 3.87
6 | CCN(CCO)CCCC(C)Nc1ccnc2cc(Cl)ccc12 (stereo unspecified) [Hydroxychloroquine] (1.5 µM) | 3.38
7 | NC(=O)N[C@@H](CCC(=O)O)C(=O)O [Carglumic Acid] (68.4 µM) | 2.14
8 | O=c1ncnc2[nH][nH]cc1-2 [Allopurinol] (139.6 µM) | 2.93
9 | CC[N+](C)(CC)CCOC(=O)C(O)(c1ccccc1)C1CCCCC1 (stereo unspecified) [Oxyphenonium Bromide] (0.07 µM) | 2.2
10 | CC(=O)O[C@H]1C[C@@H]2CC[C@@H]3[C@H](CC[C@@]4(C)[C@H]3C[C@H]([N+]3(C)CCCCC3)[C@@H]4OC(C)=O)[C@@]2(C)C[C@@H]1N1CCCCC1 [Vecuronium Bromide] (3.3 µM) | 3.8
11 | CNS(=O)(=O)Cc1ccc2[nH]cc(CCN(C)C)c2c1 [Sumatriptan] (1 µM) | 1.95
12 | CC(C)(C)C(=O)OCC(=O)[C@H]1CC[C@H]2[C@@H]3CCC4=CC(=O)CC[C@]4(C)[C@H]3CC[C@]12C [Desoxycorticosterone Pivalate] (0.72 µM) | 4.89
13 | Cc1nc(-c2ccc(OCC(C)C)c(C#N)c2)sc1C(=O)O [Febuxostat] (178 µM) | 2.73
14 | CC(N=C(NC#N)Nc1ccncc1)C(C)(C)C (stereo unspecified) [Pinacidil] (8.3 µM) | 4.94
15 | Cc1nc2n(c(=O)c1CCN1CCC(c3noc4cc(F)ccc34)CC1)CCCC2 [Risperidone] (73 µM) | 2.9
16 | CCN1CC(CCN2CCOCC2)C(c2ccccc2)(c2ccccc2)C1=O (stereo unspecified) [Doxapram] (66 µM) | 2.26
17 | O=C(O)[C@H]1OC(Oc2ccc([C@@H]3[C@@H](CC[C@@H](O)c4ccc(F)cc4)C(=O)N3c3ccc(F)cc3)cc2)[C@H](O)[C@@H](O)[C@@H]1O (stereo partly specified) [Ezetimibe Glucuronide] (47 µM) | 2.38
18 | O=C1OCCN1/N=C/c1ccc([N+](=O)[O-])o1 [Furazolidone] (22.2 µM) | 3.46
19 | O=C(O)c1cnccn1 [Pyrazinoic Acid] (604.4 µM) | 2.79
20 | CN(C)CCCC1(c2ccc(F)cc2)OCc2cc(C#N)ccc21 (stereo unspecified) [Citalopram] (3.1 µM) | 2.77

Same assay, conditions: screen batch: Batch2_Mahalanobis_Distance; 72 h

Row | SMILES | perturbation Mahalanobis distance
21 | CCOC(=O)C1=C[C@@H](OC(CC)CC)[C@H](NC(C)=O)[C@@H](N)C1 [Oseltamivir] (1 µM) | 1.77
22 | O=C(O)P(=O)(O)O [Foscarnet] (887 µM) | 2.62
23 | COc1cc2nc(N3CCN(C(=O)C4CCCO4)CC3)nc(N)c2cc1OC (stereo unspecified) [Terazosin] (1 µM) | 2.82
24 | CN(C)CCCN1c2ccccc2Sc2ccc(C(F)(F)F)cc21 [Triflupromazine] (1.4 µM) | 4.32
25 | CO/N=C(\C(=O)N[C@@H]1C(=O)N2C(C(=O)O)=C(CSc3nnnn3C)CS[C@H]12)c1csc(N)n1 [Cefmenoxime] (183.8 µM) | 4.1
26 | CCN(CCO)CCCC(C)Nc1ccnc2cc(Cl)ccc12 (stereo unspecified) [Hydroxychloroquine] (1.5 µM) | 2.9
27 | NC(=O)N[C@@H](CCC(=O)O)C(=O)O [Carglumic Acid] (68.4 µM) | 2.6
28 | O=c1ncnc2[nH][nH]cc1-2 [Allopurinol] (139.6 µM) | 2.89
29 | N#C[C@@H]1C[C@@H]2C[C@@H]2N1C(=O)[C@@H](N)C12CC3CC(CC(O)(C3)C1)C2 [Saxagliptin] (0.38 µM) | 3.33
30 | CC[N+](C)(CC)CCOC(=O)C(O)(c1ccccc1)C1CCCCC1 (stereo unspecified) [Oxyphenonium Bromide] (0.07 µM) | 2.44
31 | CC(=O)O[C@H]1C[C@@H]2CC[C@@H]3[C@H](CC[C@@]4(C)[C@H]3C[C@H]([N+]3(C)CCCCC3)[C@@H]4OC(C)=O)[C@@]2(C)C[C@@H]1N1CCCCC1 [Vecuronium Bromide] (3.3 µM) | 2.49
32 | CNS(=O)(=O)Cc1ccc2[nH]cc(CCN(C)C)c2c1 [Sumatriptan] (1 µM) | 3.35
33 | CC(C)(C)C(=O)OCC(=O)[C@H]1CC[C@H]2[C@@H]3CCC4=CC(=O)CC[C@]4(C)[C@H]3CC[C@]12C [Desoxycorticosterone Pivalate] (0.72 µM) | 3.54
34 | Cc1nc(-c2ccc(OCC(C)C)c(C#N)c2)sc1C(=O)O [Febuxostat] (178 µM) | 3.22
35 | CC(N=C(NC#N)Nc1ccncc1)C(C)(C)C (stereo unspecified) [Pinacidil] (8.3 µM) | 4.16
36 | Cc1nc2n(c(=O)c1CCN1CCC(c3noc4cc(F)ccc34)CC1)CCCC2 [Risperidone] (73 µM) | 2.4
37 | CCN1CC(CCN2CCOCC2)C(c2ccccc2)(c2ccccc2)C1=O (stereo unspecified) [Doxapram] (66 µM) | 2.47
38 | O=C(O)[C@H]1OC(Oc2ccc([C@@H]3[C@@H](CC[C@@H](O)c4ccc(F)cc4)C(=O)N3c3ccc(F)cc3)cc2)[C@H](O)[C@@H](O)[C@@H]1O (stereo partly specified) [Ezetimibe Glucuronide] (47 µM) | 2.09
39 | O=C1OCCN1/N=C/c1ccc([N+](=O)[O-])o1 [Furazolidone] (22.2 µM) | 3.27
40 | O=C(O)c1cnccn1 [Pyrazinoic Acid] (604.4 µM) | 2.79
41 | CN(C)CCCC1(c2ccc(F)cc2)OCc2cc(C#N)ccc21 (stereo unspecified) [Citalopram] (3.1 µM) | 2.43
